According to PubChem BioAssay (Tox21):
Records with an inconclusive call do not appear. Activity calls are given as the source filed them. Calls follow the shape of the dose curve; as a rule, active = well fitted curve in the direction sought with a large enough effect in the repeat runs; inconclusive = weak or mixed curves; inactive = no such curve, though single readings can be large; an effect the other way counts as inactive or inconclusive.

tested on: not listed separately; assay: Caspase-3/7 induction in HepG2 cells by small molecules, qHTS cell viability counter screen (AID 1346981); details: CellTiter-Fluor fluorescence, 17 h; series mostly up to 92.4 µM; activity change, negative = cytotoxicity: at the top concentration; also: nearly all actives have a fitted effect of over 30% in size
How it was run: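 In this quantitative HTS counter screen, compounds delivered in DMSO were left on unmodified HepG2 cells for 16 hr at 37 C. Viability was then determined fluorometrically with CellTiter-Fluor, in parallel with caspase-3/7 induction in the same wells.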
% is scaled to controls: 0 for no effect and ±100 for the full control effect.

SMILES | activity change, negative = cytotoxicity
COc1cc2c(cc1OC)CN(C(=O)[C@H](C)N[C@@H](CCc1ccccc1)C(=O)O)[C@H](C(=O)O)C2 | 6.24% [at 42.5 µM] (inactive)
O=C(Cn1ccnc1[N+](=O)[O-])NCc1ccccc1 | -0.183% [at 42.5 µM] (inactive)
COC(=O)/C=C\C(=O)O | 8.79% (inactive)
CCCCOC(=O)C(C)O (stereo unspecified) | -1.73% (inactive)
N#CCC(=O)NN | 4.08% [at 42.5 µM] (inactive)
Cc1cc(C)c(C(=O)O)c(C)c1 | 2.99% (inactive)
CCOc1cccc(N)c1 | -17.9% (inactive)
O=C(CCCl)NCCc1ccccc1 | 2% [at 42.5 µM] (inactive)
CC(=O)C1C(=O)C=C(C)OC1=O (stereo unspecified) | 3.09% (inactive)
CCOc1ccccc1OCC1CNCCO1 (stereo unspecified) | -1.06% [at 42.5 µM] (inactive)
CC1(C)O[C@H]2CC(=O)OC[C@]23[C@H]2CC[C@@]4(C)[C@H](c5ccoc5)OC(=O)[C@H]5O[C@]54[C@]2(C)C(=O)C[C@@H]13 | -0.14% [at 42.5 µM] (inactive)
CCO[Si](CC)(OCC)OCC | 0.653% (inactive)
CC(=O)CCc1ccc(OC(C)=O)cc1 | 5.93% (inactive)
CCCCCCC1(C)CCC(=O)O1 (stereo unspecified) | -2.91% (inactive)
O=C(O)[C@H](O)c1ccccc1 | 4.13% [at 42.5 µM] (inactive)
C=CC/C=C/C | 1.55% (inactive)
CCC(C)C(=O)OCCc1ccccc1 (stereo unspecified) | -0.124% (inactive)
COP(=O)(O)OP(=O)(O)OC | 4.25% (inactive)
O=C(O)c1cc2ccccc2nc1C(=O)O | 3.09% (inactive)

SMILES | activity change, negative = cytotoxicity
COc1cc(/C=C/C(N)=O)cc(OC)c1OC | 3.92% [at 42.5 µM] (inactive)
COC(=O)c1cc(Cl)cc(Cl)c1 | -0.46% (inactive)
O=C1c2ccccc2C(=O)c2cc(Cl)ccc21 | 3.18% [at 8.39 µM] (inactive)
CO[C@@]1(NC(=O)Cc2cccs2)C(=O)N2C(C(=O)O)=C(COC(N)=O)CS[C@@H]21 | 0.116% [at 42.5 µM] (inactive)
C[C@H]1[C@@H](c2ccccc2)NC(=O)N1C | 3.41% (inactive)
CC/C=C\CCOC(=O)c1ccccc1O | 0.666% (inactive)
Cc1ccccc1C(N)=O | 8.05% (inactive)
OC1OCCOC1O (stereo unspecified) | -0.46% (inactive)
C/C=C(\C)C(C)=O | 6.92% (inactive)
COC(=O)c1ccccc1C(=O)O | -0.0401% (inactive)
CC(C)c1ccc(C=O)cc1 | -1.24% (inactive)
CCC/C=C(\C=O)CC | -1.73% (inactive)
CSc1cnccn1 | 2.11% (inactive)
CCOC(=O)CC1(C)OCC(C)O1 (stereo unspecified) | -1.94% (inactive)
CC(=O)CC(=O)OC(C)(C)C | -2.12% (inactive)
Cc1c(NC(=O)c2cccnc2)c(=O)n(-c2ccccc2)n1C | 6.83% [at 42.5 µM] (inactive)
c1ccc(-c2nn[nH]n2)cc1 | 5.93% (inactive)
CCCCCCCCCCOC(C)=O | 0.499% (inactive)

target: Nuclear receptor subfamily 1 group I member 2 (Homo sapiens) (UniProt O75469); assay: Human pregnane X receptor (PXR) small molecule agonists, qHTS assay (AID 1346982); details: PXR-Luc HepG2, CYP3A4 luciferase reporter, 24 h; series mostly up to 92.4 µM; activation: at the top concentration; also: nearly all actives have a fitted effect of over 35% in size; also: potency is read from the fitted curve at half-maximal effect
How it was run: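 Reporter HepG2 cells expressing PXR-Luc are cultured in charcoal-stripped FBS (5%), treated with compounds for 24 hr at 37 C, and assayed by ONE-Glo luminescence after 30 min at room temperature.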

Chain of Nuclear receptor subfamily 1 group I member 2 (Homo sapiens) (O75469 whole entry, looked up): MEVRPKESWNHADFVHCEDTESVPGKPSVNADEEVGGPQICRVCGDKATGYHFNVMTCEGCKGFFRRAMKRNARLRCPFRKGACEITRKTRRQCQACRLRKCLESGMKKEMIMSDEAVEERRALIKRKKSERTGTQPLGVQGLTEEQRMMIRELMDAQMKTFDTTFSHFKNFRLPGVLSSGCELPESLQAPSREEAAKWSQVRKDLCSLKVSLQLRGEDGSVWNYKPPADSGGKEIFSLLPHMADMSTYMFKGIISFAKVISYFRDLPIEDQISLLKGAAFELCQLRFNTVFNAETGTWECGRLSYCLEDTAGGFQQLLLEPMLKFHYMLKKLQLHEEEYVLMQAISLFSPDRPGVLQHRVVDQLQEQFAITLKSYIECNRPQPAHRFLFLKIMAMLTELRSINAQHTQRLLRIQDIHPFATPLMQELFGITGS

SMILES | activation | Potency
COc1cc2c(cc1OC)CN(C(=O)[C@H](C)N[C@@H](CCc1ccccc1)C(=O)O)[C@H](C(=O)O)C2 | -13.8% [at 42.5 µM] (inactive) | –
O=C(Cn1ccnc1[N+](=O)[O-])NCc1ccccc1 | -4.43% [at 42.5 µM] (inactive) | –
COC(=O)/C=C\C(=O)O | 11.6% (inactive) | –
CCCCOC(=O)C(C)O (stereo unspecified) | 18.9% (inactive) | –
N#CCC(=O)NN | -4.76% [at 42.5 µM] (inactive) | –
Cc1cc(C)c(C(=O)O)c(C)c1 | 5.28% (inactive) | –
CCOc1cccc(N)c1 | 23.2% (inactive) | –
O=C(CCCl)NCCc1ccccc1 | 12.8% [at 42.5 µM] (inactive) | –
CC(=O)C1C(=O)C=C(C)OC1=O (stereo unspecified) | 23.1% (inactive) | –
CCOc1ccccc1OCC1CNCCO1 (stereo unspecified) | -4.07% [at 42.5 µM] (inactive) | –
CC1(C)O[C@H]2CC(=O)OC[C@]23[C@H]2CC[C@@]4(C)[C@H](c5ccoc5)OC(=O)[C@H]5O[C@]54[C@]2(C)C(=O)C[C@@H]13 | 13.6% [at 42.5 µM] (inactive) | –
CCO[Si](CC)(OCC)OCC | – | 15.4 µM (active)
CC(=O)CCc1ccc(OC(C)=O)cc1 | 14.5% (inactive) | –
CCCCCCC1(C)CCC(=O)O1 (stereo unspecified) | 6.4% (inactive) | –
O=C(O)[C@H](O)c1ccccc1 | -5.58% [at 42.5 µM] (inactive) | –
C=CC/C=C/C | 1.51% (inactive) | –
CCC(C)C(=O)OCCc1ccccc1 (stereo unspecified) | 2.55% (inactive) | –

SMILES | activation | Potency
COP(=O)(O)OP(=O)(O)OC | 9.88% (inactive) | –
O=C(O)c1cc2ccccc2nc1C(=O)O | 8.09% (inactive) | –
COc1cc(/C=C/C(N)=O)cc(OC)c1OC | 3.19% [at 42.5 µM] (inactive) | –
COC(=O)c1cc(Cl)cc(Cl)c1 | 2.86% (inactive) | –
O=C1c2ccccc2C(=O)c2cc(Cl)ccc21 | 8.25% [at 8.39 µM] (inactive) | –
CO[C@@]1(NC(=O)Cc2cccs2)C(=O)N2C(C(=O)O)=C(COC(N)=O)CS[C@@H]21 | -0.626% [at 42.5 µM] (inactive) | –
C[C@H]1[C@@H](c2ccccc2)NC(=O)N1C | 14.8% (inactive) | –
Cc1ccccc1C(N)=O | -0.79% (inactive) | –
OC1OCCOC1O (stereo unspecified) | 2.32% (inactive) | –
C/C=C(\C)C(C)=O | 13% (inactive) | –
COC(=O)c1ccccc1C(=O)O | -9.55% (inactive) | –
CC(C)c1ccc(C=O)cc1 | -9.25% (inactive) | –
CSc1cnccn1 | -3.27% (inactive) | –
CCOC(=O)CC1(C)OCC(C)O1 (stereo unspecified) | -2.78% (inactive) | –
Cc1c(NC(=O)c2cccnc2)c(=O)n(-c2ccccc2)n1C | -2.87% [at 42.5 µM] (inactive) | –
c1ccc(-c2nn[nH]n2)cc1 | 11.1% (inactive) | –
CCCCCCCCCCOC(C)=O | 4.4% (inactive) | –
